Data as given in PubChem BioAssay (Tox21).
Inconclusive results are not listed. Values without a mark were called inactive. Active and inactive are the calls of the source. The call rests on the fitted dose curve; in most records, active means well fitted activation curve with a large enough effect in the repeat runs; inconclusive means weak or mixed curves; inactive means flat fitted curve, though single readings scatter.

assay: A CellTox Green Cytotoxicity Assay to monitor cytotoxicity in HepG2 cells - 24 hour (AID 1224878); conditions: CellTox Green fluorescence; series mostly up to 76.8 µM; cytotoxicity: at the top concentration; further: nearly all actives have a fitted effect of over 45% in size
Text: National Center for Advancing Translational Sciences [NCATS]
NIH Chemical Genomics Center [NCGC]
U.S. Environmental Protection Agency [EPA]
National Institutes of Environmental Health Sciences [NIEHS]
National Toxicology Program [NTP]
Cell-based models are critical for drug discovery. Determining the natural cytotoxic effects resulting from test compounds is an essential research activity. A CellTox Green Cytotoxicity Assay to monitor cytotoxicity in real time of continues cell culture during 40 hours of the compound treatment was used to screen Tox21 10K library compounds in HepG2 cells. CellTox Green Cytotoxicity Assay is a nonlytic, homogeneous, biofluorescent method to measure cytotoxicity in cell culture after experimental manipulation. The assay system uses a proprietary asymmetric cyanine dye that is excluded from viable cells but preferentially stains the dead cell's DNA. […] Viable cells produce no appreciable increases in fluorescence. Therefore, the fluorescence signal produced by the binding interaction with dead cell DNA is proportional to cytotoxicity.
The mixture of HepG2 cell suspension and reagents were dispensed at 600cells/6 ul/well in 1536-well tissue culture treated black solid bottom plates using a Multidrop dispenser. After the assay plates were incubated at a 37 C/5% CO2 incubator for 5 hours, 23 nL of compounds dissolved in DMSO, positive and negative controls was transferred to the assay plate by a pintool work station. The plates were incubated at 37 C for 40 hours. The fluorescence intensity were measured at 0h, 8h, 16h, 24h, 32h and 40h time points using ViewLux plate reader during compound treatment.
On the % scale 0 is the no-effect control and ±100 the full control effect; potency means the concentration at half of the fitted maximal effect.

| Structure (SMILES) | cytotoxicity | Potency |
| --- | --- | --- |
| COc1cccc(N(C)C(=S)Oc2ccc3c(c2)CCCC3)n1 | 1.61% [at 35.3 µM] | – |
| COc1cc2c(cc1OC)C(C(C(=O)N(CCc1ccc(OC)c(OC)c1OC)CCc1ccc(OC)c(OC)c1OC)c1ccccc1)=NCC2 (stereo not given) | 4.25% [at 35.3 µM] | – |
| CC(C)(CO)[N+](=O)[O-] | -6.1% | – |
| CN(C)c1ccc(/C=C/c2ccc([N+](=O)[O-])cc2)cc1 | 17.5% [at 6.97 µM] | – |
| CCCCCCCCCCO[C@@H]1O[C@H](CO)[C@@H](O)[C@H](O)[C@H]1O | 22.6% | – |
| Cc1[nH]c(C)c(Cl)c(=O)c1Cl | -5.69% [at 15.8 µM] | – |
| CCCCC(CC)CN1C(=O)C2C3C=CC(C3)C2C1=O (stereo not given) | 23.4% | – |
| CCOC(=O)C(O)c1ccccc1 (stereo not given) | -10.3% [at 35.3 µM] | – |
| CCCCC(CC)COC(=O)CCCCCCCCC(=O)OCC(CC)CCCC (stereo not given) | -3.2% | – |
| CCC(=O)O[C@]1(C(=O)CCl)[C@@H](C)C[C@H]2[C@@H]3CCC4=CC(=O)C=C[C@]4(C)[C@@]3(F)[C@@H](O)C[C@@]21C | -15.6% [at 35.3 µM] | – |
| NCC(=O)O | 7.92% [at 15.8 µM] | – |
| CCCCCCCCO[C@@H]1O[C@H](CO)[C@@H](O)[C@H](O)[C@H]1O | 3.66% | – |
| CCCCNc1ccc(C(=O)OCCOCCOCCOCCOCCOCCOCCOCCOCCOC)cc1 | -1.87% [at 35.3 µM] | – |
| CN1CCC(N(Cc2cccs2)c2ccccc2)CC1 | – | 10.7 µM (active) |
| C#CCN(C)CCCOc1ccc(Cl)cc1Cl | 11.5% [at 35.3 µM] | – |
| CN(C)c1ccc(CCO)cc1 | 1.2% | – |
| CC(C)O.CC(C)O.CCOC(=O)/C=C(\C)O.CCOC(=O)/C=C(\C)O.[Ti] | 7.34% | – |
| COc1cc2nc(Cl)nc(N)c2cc1OC | -15.1% [at 35.3 µM] | – |
| Brc1c2ccccc2c(Br)c2ccccc12 | 2.45% [at 6.97 µM] | – |
| OC(C#CCN1CCCC1)(c1ccccc1)c1ccccc1 | 8.25% [at 35.3 µM] | – |

| Structure (SMILES) | cytotoxicity | Potency |
| --- | --- | --- |
| COC(=O)c1ccc(I)cc1S(=O)(=O)NC(=O)Nc1nc(C)nc(OC)n1 | 2.75% | – |
| O=C(O)CC(=O)C(=O)O | -13.9% | – |
| OC[C@H]1O[C@@H](OCCc2ccc(O)cc2)[C@H](O)[C@@H](O)[C@@H]1O | -4.05% [at 35.3 µM] | – |
| C=C1C(=C/C=C2\CCC[C@]3(C)[C@@H]([C@H](C)/C=C/[C@@H](O)C4CC4)CC[C@@H]23)C[C@@H](O)C[C@@H]1O | 0.794% [at 35.3 µM] | – |
| Nc1ccc(N)c2c1C(=O)c1ccccc1C2=O | -34.1% | – |
| C[C@@H]1C[C@H]2[C@@H]3CCC4=CC(=O)C=C[C@]4(C)[C@@]3(F)[C@@H](O)C[C@]2(C)[C@@]1(O)C(=O)COC(=O)c1ccncc1 | -18.9% [at 35.3 µM] | – |
| C[N+](C)(C)CCOC(=O)CCC(=O)OCC[N+](C)(C)C | 2.55% [at 35.3 µM] | – |
| Clc1ccc2c(c1)CCc1cccnc1C2=C1CCNCC1 | – | 23.9 µM (active) |
| CC1CCC(=O)C1=O (stereo not given) | 10.4% | – |
| CN(C)CCN(Cc1ccccc1)c1ccccn1 | 10.4% [at 35.3 µM] | – |
| Cc1ncc(CO)c(C=O)c1O | 0.596% [at 35.3 µM] | – |
| O=C1[C@H]2CCCC[C@H]2C(=O)N1CCCCN1CCN(c2nsc3ccccc23)CC1 | -1.17% [at 35.3 µM] | – |
| c1ccc(-c2ccccn2)nc1 | -11% | – |
| CC[N+](C)(CC)CCOC(=O)C(O)(c1ccccc1)C1CCCCC1 (stereo not given) | -13.2% [at 35.3 µM] | – |
| CC(=O)[O][Al][O]C(C)=O | -14.5% | – |
| COc1ccc(-c2nc3ccc(C4=NNC(=O)CC4C)cc3[nH]2)cc1 (stereo not given) | 10% [at 35.3 µM] | – |
| Nc1ccc(S(=O)(=O)Nc2ccccc2)cc1 | -4.06% [at 35.3 µM] | – |
| CC(CSC(=O)c1ccccc1)C(=O)N1C[C@@H](Sc2ccccc2)C[C@H]1C(=O)O (stereo not given in full) | -1.93% [at 15.8 µM] | – |
| Cn1c(=O)cc(Oc2ccc(F)cc2F)c2cnc(NCC(C)(C)O)nc21 | 0.595% | – |
| COc1ccc(C(=O)c2ccc(OC)cc2O)c(O)c1 | 12.1% | – |
